Only some compounds are listed: those with a hit (about 21% of all), similar ones and a draw of the others.
Pf growth 48h: inhibits P. falciparum growth in the first generation, 48 h | P. falciparum luciferase growth in erythrocytes, 48 h | Potency, µM (titrated, usually from 28.7 µM), usual class: inhibitors | hit rate 5.9% among 310,000 | AID 504832
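Cell-based growth assay: transgenic P. falciparum expressing firefly luciferase, cultured in red cells within RPMI 1640 containing 0.5% w/v Albumax, 24 mM bicarbonate and gentamycin. A drop in luciferase activity indicates inhibition.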
HCV inhibitor: HCV inhibition | Huh7.5.1 HCVcc-Cre infection, luciferase reporter, 44 h | Potency, µM (top dose mostly 41.8 µM), usual class: inhibitors | hit rate 3.4% among 340,000
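Cells (1,000/well) were plated 4 h before compound, then infected with HCVcc-Cre virus (~0.5 moi). After 44 h further culture, infection was read as luciferase luminescence following a 15 min substrate incubation at room temperature.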
Shiga toxin inh: inhibitors of Shiga toxin in Vero cells; Vero cells, Shiga toxin protein synthesis inhibition reporter; inhibition, % at 38.7 µM; hit rate 9.2% among 290,000; in the data active = inhibition mostly above about 28%, no sharp cut-off; inactive = mostly below about 43%
CHX counter: affects cycloheximide protein synthesis inhibition readout, counter-screen. cell reporter, cycloheximide protein synthesis inhibition counterscreen. max response, %. hit rate 12% among 300,000. AID 2314; in the data active = max response mostly above about 13%, no sharp cut-off; inactive = mostly below about 14%; note: read at 38.3 µM for the half of the compounds with a filed dose
HCMV antiviral: inhibitors of human cytomegalovirus. hit rate 4.5% among 410,000. activity change, negative = inhibition, % at 57.5 µM. HFF cells, HCMV-luciferase reporter, 72 h; active compounds read low; in the data active = activity change below about -60%; inconclusive = no clear call, values can overlap the other calls; inactive = above about -39%
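Steps: HFFs plated, 16 h 37C; compounds added; HCMV-luciferase added to MOI 1 PFU/cell; 72 h 37C; OneGlo reagent, 5 min room temperature; luminescence read, normalized to controls.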
Pf growth 96h: inhibits malaria parasite growth, 96 h; P. falciparum luciferase reporter growth, 96 h; Potency, µM (top dose mostly 28.7 µM), most hits filed as inhibitors; hit rate 6.9% among 320,000
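Erythrocytes infected with luciferase-expressing P. falciparum were dispensed at 2% hematocrit and 0.05% parasitemia (final), then incubated with compounds 96 hours at 37 C in 5% CO2. Luminescence after detection reagent addition reported growth.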
Large screens that a line does not name were inactive; ! = a repeat was not active. Unless noted, calls come from the whole dose curve; as a rule, active = well fitted inhibition curve with a large enough effect; inconclusive = small, poorly fitted or top-dose-only effect, or another doubt; inactive = no such curve, though single readings can be large or run the other way.

COc1ccc(NC(=O)c2cc(-c3cc(F)ccc3OC)n[nH]2)cc1OC	none (no result: Pf growth 48h, HCV inhibitor, Shiga toxin inh, CHX counter, Pf growth 96h)
C=CCC[C@@H](Cc1ccc(F)cc1)C(=O)OC[C@H](Cc1c[nH]c2ccccc12)NC(=O)[C@@H](CC=C)CC(=O)N[C@H](CO)Cc1ccccc1	none (no result: Pf growth 48h, Shiga toxin inh, CHX counter, Pf growth 96h)
Oc1c(Br)cc(Br)cc1CNc1cnc2ccccc2c1	Pf growth 48h inconclusive
Cc1cc(C)cc(NC(=O)Cn2nnc(C(=O)NCc3ccccc3Cl)c2N)c1	Pf growth 48h inconclusive, HCMV antiviral -78.6!
O=C1CCCC(O)=C1N=Nc1cccc(C(=O)O)c1	CHX counter 17
CN1CCC(CC(C(=O)N2CCCC2)(c2ccccc2)c2ccccc2)C1 (centres undefined)	none (no result: Pf growth 48h, Shiga toxin inh, CHX counter, Pf growth 96h)
COc1ccc(Cl)cc1NC(=O)CCc1nnc2ccc(N3CCC4(CC3)OCCO4)nn12	Pf growth 48h inconclusive
CCOc1ccc(C2NC(=O)Cc3cc(OC)c(OC)cc32)cc1 (centres undefined)	Pf growth 96h inconclusive
CCOC(=O)c1c(N)sc2c1CCN(Cc1ccccc1)C2	Pf growth 48h 3.8µM, Pf growth 96h 0.95µM (no result: HCV inhibitor)
Cn1c(CNc2ccccn2)c(C#N)c2ccccc21	HCV inhibitor 11µM, Pf growth 96h inconclusive
CS(=O)(=O)c1[nH]nc(-c2ccccc2Cl)c1C#N	none
COc1ccc(NC(=O)c2sc3cc(C(F)(F)F)cnc3c2-c2cccs2)cc1	Pf growth 96h 12µM (no result: Pf growth 48h)
CCC(CC)C(=O)Nc1cccc(C(=O)Nc2nccs2)c1	Pf growth 96h inconclusive
Fc1ccc2c(c1)nnn2C1CCN(Cc2nnnn2C2CCCCC2)CC1	Pf growth 48h inconclusive
O=C(Nc1nccs1)c1cccc(S(=O)(=O)N2CCCCC2)c1	HCV inhibitor inconclusive, Pf growth 96h 15µM
COc1ccc(CCNC(=O)c2cc3c(=O)n4cccc(C)c4nc3n(Cc3ccco3)c2=N)cc1OC	Pf growth 48h 13µM, HCV inhibitor 11µM, Pf growth 96h 1.7µM
C=CC[C@H](CC(=O)N(CCO)Cc1ccccc1)C(=O)N[C@H](COC(=O)[C@@H](CC=C)Cc1ccc(F)cc1)C(C)(C)C	HCV inhibitor inconclusive (no result: Pf growth 48h, Shiga toxin inh, CHX counter, Pf growth 96h)
Cc1cc(C)cc(NC(=O)CCCc2nc(-c3ccco3)no2)c1	none (no result: Pf growth 48h, HCV inhibitor, Shiga toxin inh, CHX counter, Pf growth 96h)
CCN(CC)c1ccc(C(=O)NNC(=O)CCl)cc1	Pf growth 48h 6.6µM, HCV inhibitor inconclusive, CHX counter 31, Pf growth 96h inconclusive
Cc1nc2cc(NC(=O)N3c4ccccc4CC3C)ccc2o1 (centres undefined)	HCV inhibitor inconclusive, Shiga toxin inh 73.2, CHX counter 42.2 (no result: Pf growth 96h)
CC(C)(C)c1ccc(OCC(=O)NCC2(N3CCOCC3)CCCCC2)cc1	HCMV antiviral -73 (no result: Pf growth 48h, HCV inhibitor, Shiga toxin inh, CHX counter, Pf growth 96h)
O=[N+]([O-])c1nn(-c2ccccc2)n(O)c1=NCCc1ccccc1	Pf growth 48h 4.1µM, HCV inhibitor 11µM, Shiga toxin inh 112, CHX counter 25
O=C(COC(=O)Cn1ccc(=O)[nH]c1=O)Nc1ccc(F)cc1	none (no result: Pf growth 48h, Shiga toxin inh, CHX counter, Pf growth 96h)
COc1ccc(C(=O)Nc2nccs2)cc1OC	HCV inhibitor inconclusive, CHX counter 27.6 (no result: Pf growth 96h)
COc1ccc(/C=C/c2nc3ccccc3c(=O)n2-c2cccc(C(=O)O)c2)cc1	none
Cn1c(/C(C#N)=C/c2ccc(O)cc2)nc2ccccc21	Shiga toxin inh 47, CHX counter 50, Pf growth 96h 2.3µM
O=C(Nc1ccccc1OC(F)F)c1cc2c(s1)CCC2	HCV inhibitor inconclusive, Shiga toxin inh 43, CHX counter 40
Cc1cccc(N2CC(C(=O)O)CC2=O)c1C (centres undefined)	Pf growth 48h inconclusive
CC(CO)NS(=O)(=O)c1cccc(Cl)c1F (centres undefined)	none (no result: Pf growth 48h, HCV inhibitor, Shiga toxin inh, CHX counter, Pf growth 96h)
Cc1nccc2c1[nH]c1ccc(Br)cc12	Pf growth 48h inconclusive, HCV inhibitor 4µM (no result: Shiga toxin inh, CHX counter)
COC(=O)c1[nH]c2ccc(Br)cc2c1NC(=O)CN1CCN(C2CCCCC2)CC1	Pf growth 48h inconclusive, HCV inhibitor 11µM, Pf growth 96h 2.6µM
C/C(Cn1cnc([N+](=O)[O-])n1)=N\NC(=O)c1cccc(F)c1	HCV inhibitor 11µM, Shiga toxin inh 96, CHX counter 25
Cc1ccc([N+](=O)[O-])cc1N(CC(=O)Nc1ccc(S(=O)(=O)Nc2cccc(C(F)(F)F)c2)cc1)S(C)(=O)=O	HCV inhibitor inconclusive
COC(=O)c1[nH]c2ccc(C)cc2c1NC(=O)CCN1CCN(C2CCCCC2)CC1	HCV inhibitor inconclusive (no result: HCMV antiviral, Pf growth 96h)
